Experimental data published in PubChem BioAssay AID1159580 (chemical genetic matrix, 2015).
Among all 5,500 compounds or so, about 2,000 (36%) were called active. Inconclusive results (about 18%) are left out. Cut-off read from the data, not from the text of the source: active = normalized growth mostly below about 0.91 (no sharp cut-off); inconclusive = no clear call, values can overlap the other calls; inactive = mostly above about 0.92. This is one part of the list.

Test: chemical genetic growth profiling, strain panel (AID 1159580);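 note: tested at 20 µM; growth read once vehicle control cultures reached saturation at 30 °C; 1 = growth at the plate median or of vehicle wells; lower values mean less growth of the strain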
Details: growth OD

Measured: normalized growth

COc1ccc(-c2oc3c(CC=C(C)C)c(O[C@@H]4O[C@H](CO)[C@@H](O)[C@H](O)[C@H]4O)cc(O)c3c(=O)c2O[C@@H]2O[C@@H](C)[C@H](O)[C@@H](O)[C@H]2O)cc1
inactive: S. cerevisiae deletion strains, locus YJR066W, strain TOR1, stronger effect = lower value 0.949 | S. cerevisiae deletion strains, locus YKL009W, strain mrt4, stronger effect = lower value 0.963 | S. cerevisiae deletion strains, locus YKL068W, stronger effect = lower value 0.986 | S. cerevisiae deletion strains, locus YKL085W, strain MDH1 (second series), stronger effect = lower value 0.975 | S. cerevisiae deletion strains, locus YKL085W, strain MDH1, stronger effect = lower value 0.975 | S. cerevisiae deletion strains, locus YKL160W, strain elf1, stronger effect = lower value 1 | S. cerevisiae deletion strains, locus YKL190W, strain CNB1, stronger effect = lower value 1.02 | S. cerevisiae deletion strains, locus YKR001C, strain vps1, stronger effect = lower value 0.993 | S. cerevisiae deletion strains, locus YKR026C, strain gcn3, stronger effect = lower value 1.04 | S. cerevisiae deletion strains, locus YKR091W, strain srl3, stronger effect = lower value 1.03 | S. cerevisiae deletion strains, locus YLL001W, strain dnm1, stronger effect = lower value 1.01 | S. cerevisiae deletion strains, locus YLL026W, stronger effect = lower value 1.04 | S. cerevisiae deletion strains, locus YLL041C, strain sdh2, stronger effect = lower value 1.04 | S. cerevisiae deletion strains, locus YLR027C, strain aat2, stronger effect = lower value 1.03 | S. cerevisiae deletion strains, locus YLR039C, strain RIC1, stronger effect = lower value 1.01 | S. cerevisiae deletion strains, locus YLR058C, strain SHM2, stronger effect = lower value 0.988 | S. cerevisiae deletion strains, locus YLR102C, strain apc9, stronger effect = lower value 0.974 | S. cerevisiae deletion strains, locus YLR113W, strain HOG1, stronger effect = lower value 1.04 | S. cerevisiae deletion strains, locus YLR221C, strain rsa3, stronger effect = lower value 1.04 | S. cerevisiae deletion strains, locus YLR258W, strain gsy2, stronger effect = lower value 1.01 | S. cerevisiae deletion strains, locus YLR262C, strain YPT6 (second series), stronger effect = lower value 1.05 | S. cerevisiae deletion strains, locus YLR262C, strain YPT6, stronger effect = lower value 0.971 | S. cerevisiae deletion strains, locus YLR268W, strain sec22, stronger effect = lower value 0.969 | S. cerevisiae deletion strains, locus YLR320W, strain mms22, stronger effect = lower value 1.04 | S. cerevisiae deletion strains, locus YLR330W, strain CHS5, stronger effect = lower value 1.01 | S. cerevisiae deletion strains, locus YLR342W, strain FKS1 (second series), stronger effect = lower value 1.06 | S. cerevisiae deletion strains, locus YLR342W, strain FKS1, stronger effect = lower value 1.04 | S. cerevisiae deletion strains, locus YLR357W, strain rsc2, stronger effect = lower value 1.02 | S. cerevisiae deletion strains, locus YLR370C, strain arc18, stronger effect = lower value 1.02 | S. cerevisiae deletion strains, locus YLR371W, strain rom2, stronger effect = lower value 0.965 | S. cerevisiae deletion strains, locus YLR384C, strain iki3, stronger effect = lower value 1.01 | S. cerevisiae deletion strains, locus YLR418C, strain cdc73, stronger effect = lower value 0.998 | S. cerevisiae deletion strains, locus YML016C, strain PPZ1, stronger effect = lower value 1 | S. cerevisiae deletion strains, locus YML032C, strain rad52, stronger effect = lower value 1 | S. cerevisiae deletion strains, locus YML120C, strain ndi1, stronger effect = lower value 1.02 | S. cerevisiae deletion strains, locus YML124C, strain tub3, stronger effect = lower value 0.975 | S. cerevisiae deletion strains, locus YMR058W, strain fet3, stronger effect = lower value 1.04 | S. cerevisiae deletion strains, locus YMR078C, strain ctf18, stronger effect = lower value 0.977 | S. cerevisiae deletion strains, locus YMR125W, strain sto1, stronger effect = lower value 1.04 | S. cerevisiae deletion strains, locus YMR129W, stronger effect = lower value 1.04 | S. cerevisiae deletion strains, locus YMR205C, strain PFK2, stronger effect = lower value 1.04 | S. cerevisiae deletion strains, locus YMR223W, strain ubp8, stronger effect = lower value 0.979 | S. cerevisiae deletion strains, locus YMR231W, strain pep5, stronger effect = lower value 1 | S. cerevisiae deletion strains, locus YMR263W, strain SAP30, stronger effect = lower value 1 | S. cerevisiae deletion strains, locus YMR307W, strain GAS1, stronger effect = lower value 1.15 | S. cerevisiae deletion strains, locus YNL067W, strain RPL9B, stronger effect = lower value 0.963 | S. cerevisiae deletion strains, locus YNL071W, strain lat1, stronger effect = lower value 1.03 | S. cerevisiae deletion strains, locus YNL128W, strain TEP1, stronger effect = lower value 0.974 | S. cerevisiae deletion strains, locus YNL183C, strain NPR1, stronger effect = lower value 0.952 | S. cerevisiae deletion strains, locus YNL209W, strain ssb2, stronger effect = lower value 1.03 | S. cerevisiae deletion strains, locus YNL233W, strain BNI4, stronger effect = lower value 0.99 | S. cerevisiae deletion strains, locus YNL248C, strain rpa49, stronger effect = lower value 1.04 | S. cerevisiae deletion strains, locus YNL250W, strain rad50, stronger effect = lower value 0.93 | S. cerevisiae deletion strains, locus YNL271C, strain bni1, stronger effect = lower value 0.965 | S. cerevisiae deletion strains, locus YNL298W, strain CLA4, stronger effect = lower value 0.981 | S. cerevisiae deletion strains, locus YNL307C, strain MCK1, stronger effect = lower value 0.979 | S. cerevisiae deletion strains, locus YNL322C, strain KRE1 (second series), stronger effect = lower value 1.03 | S. cerevisiae deletion strains, locus YNR049C, strain mso1, stronger effect = lower value 1.03 | S. cerevisiae deletion strains, locus YNR052C, strain pop2, stronger effect = lower value 0.984 | S. cerevisiae deletion strains, locus YOL012C, strain htz1 0.851 | S. cerevisiae deletion strains, locus YOL147C, strain pex11, stronger effect = lower value 0.989 | S. cerevisiae deletion strains, locus YOR001W, strain rrp6, stronger effect = lower value 1.05 | S. cerevisiae deletion strains, locus YOR061W, strain CKA2, stronger effect = lower value 0.992 | S. cerevisiae deletion strains, locus YOR069W, strain VPS5, stronger effect = lower value 0.999 | S. cerevisiae deletion strains, locus YOR070C, strain gyp1, stronger effect = lower value 1.01 | S. cerevisiae deletion strains, locus YOR080W, strain dia2, stronger effect = lower value 1.04 | S. cerevisiae deletion strains, locus YOR083W, strain WHI5, stronger effect = lower value 0.988 | S. cerevisiae deletion strains, locus YOR106W, strain vam3, stronger effect = lower value 0.989 | S. cerevisiae deletion strains, locus YOR136W, strain idh2, stronger effect = lower value 0.985 | S. cerevisiae deletion strains, locus YOR144C, strain elg1, stronger effect = lower value 1 | S. cerevisiae deletion strains, locus YOR184W, strain ser1, stronger effect = lower value 0.984 | S. cerevisiae deletion strains, locus YOR231W, strain MKK1, stronger effect = lower value 1.02 | S. cerevisiae deletion strains, locus YOR265W, strain rbl2, stronger effect = lower value 1.02 | S. cerevisiae deletion strains, locus YOR270C, strain vph1, stronger effect = lower value 0.999 | S. cerevisiae deletion strains, locus YOR290C, strain snf2, stronger effect = lower value 0.981 | S. cerevisiae deletion strains, locus YOR316C, strain cot1, stronger effect = lower value 0.976 | S. cerevisiae deletion strains, locus YPL051W, strain arl3, stronger effect = lower value 1.02 | S. cerevisiae deletion strains, locus YPL055C, strain LGE1, stronger effect = lower value 1 | S. cerevisiae deletion strains, locus YPL078C, strain atp4, stronger effect = lower value 0.986 | S. cerevisiae deletion strains, locus YPL106C, strain sse1, stronger effect = lower value 1.04 | S. cerevisiae deletion strains, locus YPL240C, strain hsp82, stronger effect = lower value 1.02 | S. cerevisiae deletion strains, locus YPL241C, strain CIN2, stronger effect = lower value 0.99 | S. cerevisiae deletion strains, locus YPL256C, strain CLN2, stronger effect = lower value 1 | S. cerevisiae deletion strains, locus YPR119W, strain clb2, stronger effect = lower value 0.98 | S. cerevisiae deletion strains, locus YPR141C, strain kar3, stronger effect = lower value 0.968 | S. cerevisiae deletion strains, locus YPR163C, strain tif3, stronger effect = lower value 0.978 | S. cerevisiae deletion strains, locus YPR167C, strain met16, stronger effect = lower value 0.983 | S. cerevisiae deletion strains, strain wtn01, stronger effect = lower value 0.986 | S. cerevisiae strains, strain wild type, stronger effect = lower value 1.01
